Measured values published in PubChem BioAssay AID540300 (National Center for Advancing Translational Sciences (NCATS), 2011).
The list shows a part of the results. Calls of active or inactive are those of the source. The call rests on the fitted dose curve; in most records, active means well fitted curve in the direction sought with a large enough effect; inconclusive means small, poorly fitted or top-dose-only effect, or another doubt; inactive means no such curve, though single readings can be large or run the other way.

assay: Inhibitors of DNA Polymerase Beta: Hit Validation in Klenow Fragment Assay; settings: Klenow exo- polymerase counter-screen, fluorescent DNA substrate; series mostly up to 57.1 µM
Source text: The base excision repair system in human cells is a target for therapeutic modulation of the response to irradiation treatment and DNA-damaging drugs. A key enzyme in this system is the bi-functional DNA polymerase known as DNA polymerase beta (pol b). […] Using an integrated approach involving discovery of small molecule probes for pol b via qHTS and validation by crystallography and kinetics along with cell-based validation experiments, we will test the hypothesis that base excision repair can be strategically modulated in human cells by targeting pol b. Thus, we anticipate the pol b-specific probes emerging from this research will serve as starting points in the development of clinical agents for use in down regulation of DNA base excision repair during therapeutic interventions against cancer. After the completion of the qHTS against the Molecular Libraries Small Molecular Repository (MLSMR), cherry picked compounds were re-affirmed in the primary qHTS pol beta assay and further characterized in several follow-up assays. An E. coli Klenow exo- fragment assay was used as a counter screen assay. The Klenow exo- fragment is a large protein fragment of DNA polymerase which lack exonuclease activity. Measuring compounds activity against the Klenow exo- fragment helps identifying promiscuous compounds. […] NIH Chemical Genomics Center [NCGC] NIH Molecular Libraries Probe Centers Network [MLPCN] MLPCN Grant: MH090863-01 Assay Submitter (PI): Samuel Wilson, National Institute of Environmental Health Sciences (NIEHS), NIH Assay Submitter (PI): Samuel Wilson, National Institute of Environmental Health Sciences (NIEHS), NIH
A stepwise description of the 1536-well assay is shown as described in primary assay. Three microliters of reagents (buffer in column 3 and 4 as negative control and 5nM Klenow enzyme in columns 1, 2, and 5-48) will be dispensed into 1,536-well black solid-bottomed plate. Compounds (23nl) will be transferred via Kalypsys pin tool equipped with 1536-pin array (10nl slotted pins, V&P Scientific, San Diego, CA). The plates will then be incubated for 15 min at room temperature, and 1 µl substrate of tripartate ds DNA (50nM final concentration) will be added to start the reaction and kinetically read twice at 0 min and 10 min on ViewLux reader.

Q: With `Cc1ccc(C(=O)Oc2coc(CSc3nnc(NC(=O)c4cccs4)s3)cc2=O)cc1C` as the compound, how does the outcome read?
A: inactive

Q: With `COc1cc([C@H](Cc2ccccc2)NC(C)=O)oc(=O)c1` as the compound, how does the outcome read?
A: inactive

Q: For `Cc1c(CCC(=O)O)c(=O)oc2c(C)c(OCc3ccccc3Cl)ccc12`, which outcome is on record?
A: inactive

Q: For `CCOc1ccccc1/C=c1\sc2nc(-c3ccco3)nn2c1=O`, which outcome is on record?
A: inactive

Q: For `COc1ccc(Cc2nnc(NC(=O)Cc3cccs3)s2)cc1`, which outcome is on record?
A: inactive

Q: Which outcome does the source give for `O=C(Nc1ccc(S(=O)(=O)Nc2nccs2)cc1)c1cc(-c2ccncc2)nc2ccccc12` here?
A: inactive

Q: With `O=C(CN1CCN(S(=O)(=O)c2cc(Cl)ccc2Cl)CC1)c1ccc(O)c(O)c1` as the compound, how does the outcome read?
A: inactive

Q: For `O=C(c1cc2c(s1)CCC2)N1CCN(c2ccccc2)CC1`, which outcome is on record?
A: inactive

Q: Which outcome does the source give for `Cc1ccc2nc(-c3ccncc3)cc(C(=O)Nc3ccc(OC(F)F)cc3)c2c1` here?
A: inactive

Q: For `Cc1c(CC(=O)N2CCN(C(=O)C3COc4ccccc4O3)CC2)c(=O)oc2c(O)c(O)ccc12` (stereo not given), which outcome is on record?
A: inactive
